Assay results: ChEMBL document CHEMBL3988442, “University of Dundee, Small-Polar-MMV Screening Library” (2021)
For some of these results: Entries with a potency or affinity are not part of this list.

Tests used:
[1] = target: T1, Methionyl-tRNA synthetase, putative (Leishmania donovani (strain BPK282A1)) (UniProt E9BF75); assay: Leishmania donovani Methionine tRNA synthetase (LdMetRS):v7. Dose response assay; assay type: functional; design: conc 80 nM, time 150 minutes
T1 sequence (whole entry): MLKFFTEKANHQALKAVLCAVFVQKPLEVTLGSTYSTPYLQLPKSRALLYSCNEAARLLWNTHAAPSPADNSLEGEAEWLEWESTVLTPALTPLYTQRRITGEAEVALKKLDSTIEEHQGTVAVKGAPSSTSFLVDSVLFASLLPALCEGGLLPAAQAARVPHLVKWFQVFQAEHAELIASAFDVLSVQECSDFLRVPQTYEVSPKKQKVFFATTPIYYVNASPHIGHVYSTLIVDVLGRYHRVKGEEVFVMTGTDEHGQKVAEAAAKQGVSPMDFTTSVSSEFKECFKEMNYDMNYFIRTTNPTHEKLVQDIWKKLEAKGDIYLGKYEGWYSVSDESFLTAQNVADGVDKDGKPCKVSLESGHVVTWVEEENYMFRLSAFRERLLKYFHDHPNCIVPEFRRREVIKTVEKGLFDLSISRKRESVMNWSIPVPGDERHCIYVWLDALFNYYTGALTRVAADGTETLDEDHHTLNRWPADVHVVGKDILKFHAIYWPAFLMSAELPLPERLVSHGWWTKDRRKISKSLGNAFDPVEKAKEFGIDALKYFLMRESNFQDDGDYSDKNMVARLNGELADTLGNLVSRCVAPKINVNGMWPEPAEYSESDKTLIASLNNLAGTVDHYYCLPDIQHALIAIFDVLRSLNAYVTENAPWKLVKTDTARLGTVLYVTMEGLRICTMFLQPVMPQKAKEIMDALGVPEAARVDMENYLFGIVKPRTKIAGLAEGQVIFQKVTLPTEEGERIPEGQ

[2] = target: Protein translocase subunit SecA (Escherichia coli (strain K12)) (UniProt P10408); assay: Assay to Identify E. coli SecA ATPase Inhibitors; assay type: functional; design: scale not given: direction of the effect not stated beside the values; settings: 30 µM
Chain of Protein translocase subunit SecA (Escherichia coli (strain K12)) (P10408 whole entry): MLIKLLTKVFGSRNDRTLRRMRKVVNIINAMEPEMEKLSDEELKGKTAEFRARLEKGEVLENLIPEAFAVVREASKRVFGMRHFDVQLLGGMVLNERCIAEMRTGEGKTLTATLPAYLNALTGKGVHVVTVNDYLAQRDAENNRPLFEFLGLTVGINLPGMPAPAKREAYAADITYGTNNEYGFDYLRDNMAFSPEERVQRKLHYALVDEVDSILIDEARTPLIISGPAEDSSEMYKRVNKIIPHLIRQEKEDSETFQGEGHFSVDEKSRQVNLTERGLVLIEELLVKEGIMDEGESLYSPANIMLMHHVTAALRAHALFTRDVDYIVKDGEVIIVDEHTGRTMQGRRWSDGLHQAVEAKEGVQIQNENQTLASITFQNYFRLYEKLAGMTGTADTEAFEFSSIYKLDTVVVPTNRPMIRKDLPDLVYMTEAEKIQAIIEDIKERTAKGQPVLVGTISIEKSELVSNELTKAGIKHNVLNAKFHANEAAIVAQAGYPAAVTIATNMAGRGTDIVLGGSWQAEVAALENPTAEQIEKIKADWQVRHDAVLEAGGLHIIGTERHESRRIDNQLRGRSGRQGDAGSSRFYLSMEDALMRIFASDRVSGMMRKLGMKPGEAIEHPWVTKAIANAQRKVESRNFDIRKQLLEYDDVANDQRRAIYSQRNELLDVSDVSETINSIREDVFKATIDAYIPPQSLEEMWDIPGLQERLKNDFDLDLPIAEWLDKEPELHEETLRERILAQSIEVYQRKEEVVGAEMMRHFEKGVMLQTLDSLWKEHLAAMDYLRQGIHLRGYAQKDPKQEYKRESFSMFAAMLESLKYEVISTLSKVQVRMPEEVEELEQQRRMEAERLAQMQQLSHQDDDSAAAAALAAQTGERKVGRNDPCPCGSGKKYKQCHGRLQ

[3] = target: T2, Ubiquitin-activating enzyme e1, putative (Leishmania donovani (strain BPK282A1)) (UniProt E9BSI1); assay: Leishmania donovani Ubiquitin Activating Enzyme (LdE1); assay type: functional; design: scale not given: direction of the effect not stated beside the values; settings: 30 µM
T2 sequence (whole entry): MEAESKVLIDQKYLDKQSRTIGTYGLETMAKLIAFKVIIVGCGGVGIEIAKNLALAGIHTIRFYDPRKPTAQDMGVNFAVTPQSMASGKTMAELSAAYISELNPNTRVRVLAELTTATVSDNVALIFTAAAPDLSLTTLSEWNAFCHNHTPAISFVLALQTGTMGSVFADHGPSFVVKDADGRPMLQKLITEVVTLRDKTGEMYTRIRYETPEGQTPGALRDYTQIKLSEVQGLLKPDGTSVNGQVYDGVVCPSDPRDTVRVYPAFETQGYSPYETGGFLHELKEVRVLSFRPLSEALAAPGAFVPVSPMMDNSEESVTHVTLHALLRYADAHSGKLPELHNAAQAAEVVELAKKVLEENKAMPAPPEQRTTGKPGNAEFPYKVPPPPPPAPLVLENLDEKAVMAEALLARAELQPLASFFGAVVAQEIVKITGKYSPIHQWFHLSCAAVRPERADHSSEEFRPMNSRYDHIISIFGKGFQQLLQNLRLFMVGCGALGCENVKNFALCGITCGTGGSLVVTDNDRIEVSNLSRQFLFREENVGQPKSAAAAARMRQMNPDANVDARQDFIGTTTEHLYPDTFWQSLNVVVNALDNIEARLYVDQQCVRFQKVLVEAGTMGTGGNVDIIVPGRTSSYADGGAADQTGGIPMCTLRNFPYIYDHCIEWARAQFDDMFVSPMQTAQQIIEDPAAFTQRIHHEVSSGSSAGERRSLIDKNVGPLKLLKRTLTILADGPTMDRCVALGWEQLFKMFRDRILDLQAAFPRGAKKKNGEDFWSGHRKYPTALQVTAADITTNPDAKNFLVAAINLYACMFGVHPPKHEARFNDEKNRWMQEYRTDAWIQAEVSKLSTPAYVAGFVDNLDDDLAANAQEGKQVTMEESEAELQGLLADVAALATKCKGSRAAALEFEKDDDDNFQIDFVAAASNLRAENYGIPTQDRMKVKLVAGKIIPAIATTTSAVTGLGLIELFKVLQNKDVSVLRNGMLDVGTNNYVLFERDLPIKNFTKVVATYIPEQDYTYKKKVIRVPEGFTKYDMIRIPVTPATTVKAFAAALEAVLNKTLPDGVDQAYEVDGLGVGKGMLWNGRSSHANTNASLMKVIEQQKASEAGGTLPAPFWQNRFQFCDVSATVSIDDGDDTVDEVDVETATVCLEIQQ

[4] = target: AMP-activated protein kinase, AMPK (Homo sapiens) (UniProt P54646+O43741+P54619+Q9UGJ0+Q9Y478+Q13131+Q9UGI9); assay: AMP-dependent Kinase enzyme assay. An in vitro enzyme assay that detects ADP turnover that is directly proportional to AMPK activity. This uses naive AMPK that is activated during the assay with MK-8722; assay type: functional; design: scale not given: direction of the effect not stated beside the values; settings: 30 µM
[5] = target: Sialic acid-binding Ig-like lectin 9 (Homo sapiens) (UniProt Q9Y336); assay: Hs-Siglec9 ALPHAscreen SOP 20170721; design: scale not given: direction of the effect not stated beside the values; settings: 10 µM
Chain of Sialic acid-binding Ig-like lectin 9 (Homo sapiens) (Q9Y336 whole entry): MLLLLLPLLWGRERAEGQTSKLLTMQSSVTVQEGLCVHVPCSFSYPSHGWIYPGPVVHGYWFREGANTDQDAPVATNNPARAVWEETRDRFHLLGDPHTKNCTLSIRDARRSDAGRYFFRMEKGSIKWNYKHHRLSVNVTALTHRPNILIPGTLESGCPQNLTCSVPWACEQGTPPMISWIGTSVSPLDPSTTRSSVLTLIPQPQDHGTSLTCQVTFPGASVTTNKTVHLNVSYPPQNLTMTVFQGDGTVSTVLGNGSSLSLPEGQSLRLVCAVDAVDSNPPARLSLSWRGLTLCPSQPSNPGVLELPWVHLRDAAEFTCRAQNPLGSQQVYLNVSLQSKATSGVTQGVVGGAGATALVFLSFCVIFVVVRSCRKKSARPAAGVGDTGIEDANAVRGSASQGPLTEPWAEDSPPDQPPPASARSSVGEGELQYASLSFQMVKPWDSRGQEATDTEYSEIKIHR

[6] = tested on: Trypanosoma cruzi; assay: Trypanosoma cruzi phosphomannomutase and mannose-1-phosphate guanylyltransferase assay; assay type: functional; design: scale not given: direction of the effect not stated beside the values; settings: 10 µM
[7] = target: T3, Arginase-2, mitochondrial (Homo sapiens) (UniProt P78540); assay: in vitro enzyme assay to detect the production of urea directly proportional to the activity of Arginase II; assay type: functional; design: scale not given: in the data most compounds retested in dose-response had high values; settings: 33.3 µM
T3 sequence (whole entry): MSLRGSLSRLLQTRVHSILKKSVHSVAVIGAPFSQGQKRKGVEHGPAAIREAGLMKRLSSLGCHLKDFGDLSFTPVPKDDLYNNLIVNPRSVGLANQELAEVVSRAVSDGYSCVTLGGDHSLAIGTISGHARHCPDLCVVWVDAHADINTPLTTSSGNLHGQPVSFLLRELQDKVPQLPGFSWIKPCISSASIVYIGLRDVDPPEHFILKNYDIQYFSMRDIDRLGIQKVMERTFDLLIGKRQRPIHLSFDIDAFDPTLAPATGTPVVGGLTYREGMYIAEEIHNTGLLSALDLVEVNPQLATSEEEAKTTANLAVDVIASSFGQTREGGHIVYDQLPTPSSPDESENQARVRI

[8] = target: T4, Proteasome subunit beta (Trypanosoma cruzi) (UniProt O96673); assay: Trypanosoma cruzi proteasome chymotrypsin-like activity (TcProtChymo) assay.; assay type: functional; design: scale not given: in the data most compounds retested in dose-response had high values; settings: 9.37 µM
T4 sequence (whole entry): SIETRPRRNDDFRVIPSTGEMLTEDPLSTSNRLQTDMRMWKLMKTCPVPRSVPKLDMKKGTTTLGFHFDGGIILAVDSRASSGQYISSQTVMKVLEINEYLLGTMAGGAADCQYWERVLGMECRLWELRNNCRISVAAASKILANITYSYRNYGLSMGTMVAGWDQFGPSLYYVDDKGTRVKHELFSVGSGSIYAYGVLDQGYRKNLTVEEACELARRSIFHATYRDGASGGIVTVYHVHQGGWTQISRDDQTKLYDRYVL

[9] = species on record: Homo sapiens; assay: To identify inhibition of the IFN signalling (Jak-Stat) pathway via expression of an eGFP reporter gene under the control of an IFN-stimulated response element (ISRE) containing MxA promoter.; assay type: functional; design: scale not given: direction of the effect not stated beside the values; settings: 30 µM
[10] = target: T5, Tyrosyl-tRNA synthetase, putative (Trypanosoma cruzi (strain CL Brener)) (UniProt Q4DSP6); assay: Trypanosoma cruzi tyrosyl tRNA synthetase (TcYRS) _High Tyrosine SOP; assay type: functional; design: scale not given: in the data most compounds retested in dose-response had high values; settings: 30 µM
T5 sequence (whole entry): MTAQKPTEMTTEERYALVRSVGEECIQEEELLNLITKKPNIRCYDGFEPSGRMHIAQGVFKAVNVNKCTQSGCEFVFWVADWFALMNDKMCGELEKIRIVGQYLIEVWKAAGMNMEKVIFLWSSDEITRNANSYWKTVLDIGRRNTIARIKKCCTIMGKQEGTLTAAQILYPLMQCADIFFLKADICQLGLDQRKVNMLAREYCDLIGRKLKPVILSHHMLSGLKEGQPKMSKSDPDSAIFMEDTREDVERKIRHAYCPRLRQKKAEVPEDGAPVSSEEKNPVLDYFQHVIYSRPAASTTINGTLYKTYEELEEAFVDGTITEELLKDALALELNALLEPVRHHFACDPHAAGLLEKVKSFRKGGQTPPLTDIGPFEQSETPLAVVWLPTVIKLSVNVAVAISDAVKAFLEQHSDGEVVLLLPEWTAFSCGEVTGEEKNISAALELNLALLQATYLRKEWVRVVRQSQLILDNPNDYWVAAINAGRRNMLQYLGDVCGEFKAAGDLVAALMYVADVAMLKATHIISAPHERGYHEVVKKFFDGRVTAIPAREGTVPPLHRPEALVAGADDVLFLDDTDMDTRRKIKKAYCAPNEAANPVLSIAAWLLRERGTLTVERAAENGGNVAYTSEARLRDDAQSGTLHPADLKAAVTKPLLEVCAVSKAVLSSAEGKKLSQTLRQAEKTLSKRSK

[11] = target: T5, Tyrosyl-tRNA synthetase, putative (Trypanosoma cruzi (strain CL Brener)); assay: Trypanosoma cruzi tyrosyl tRNA synthetase (TcYRS) SOP; assay type: functional; design: scale not given: direction of the effect not stated beside the values; settings: 30 µM
[12] = target: Chromo domain-containing protein 1 (Saccharomyces cerevisiae (strain ATCC 204508 / S288c) (Baker's yeast)) (UniProt P32657); assay: ScCHD-1 Enzyme Inhibition Assay; assay type: functional; design: scale not given: in the data most compounds retested in dose-response had high values; settings: 30 µM
Chain of Chromo domain-containing protein 1 (Saccharomyces cerevisiae (strain ATCC 204508 / S288c) (Baker's yeast)) (P32657 whole entry, the tested form may be a part): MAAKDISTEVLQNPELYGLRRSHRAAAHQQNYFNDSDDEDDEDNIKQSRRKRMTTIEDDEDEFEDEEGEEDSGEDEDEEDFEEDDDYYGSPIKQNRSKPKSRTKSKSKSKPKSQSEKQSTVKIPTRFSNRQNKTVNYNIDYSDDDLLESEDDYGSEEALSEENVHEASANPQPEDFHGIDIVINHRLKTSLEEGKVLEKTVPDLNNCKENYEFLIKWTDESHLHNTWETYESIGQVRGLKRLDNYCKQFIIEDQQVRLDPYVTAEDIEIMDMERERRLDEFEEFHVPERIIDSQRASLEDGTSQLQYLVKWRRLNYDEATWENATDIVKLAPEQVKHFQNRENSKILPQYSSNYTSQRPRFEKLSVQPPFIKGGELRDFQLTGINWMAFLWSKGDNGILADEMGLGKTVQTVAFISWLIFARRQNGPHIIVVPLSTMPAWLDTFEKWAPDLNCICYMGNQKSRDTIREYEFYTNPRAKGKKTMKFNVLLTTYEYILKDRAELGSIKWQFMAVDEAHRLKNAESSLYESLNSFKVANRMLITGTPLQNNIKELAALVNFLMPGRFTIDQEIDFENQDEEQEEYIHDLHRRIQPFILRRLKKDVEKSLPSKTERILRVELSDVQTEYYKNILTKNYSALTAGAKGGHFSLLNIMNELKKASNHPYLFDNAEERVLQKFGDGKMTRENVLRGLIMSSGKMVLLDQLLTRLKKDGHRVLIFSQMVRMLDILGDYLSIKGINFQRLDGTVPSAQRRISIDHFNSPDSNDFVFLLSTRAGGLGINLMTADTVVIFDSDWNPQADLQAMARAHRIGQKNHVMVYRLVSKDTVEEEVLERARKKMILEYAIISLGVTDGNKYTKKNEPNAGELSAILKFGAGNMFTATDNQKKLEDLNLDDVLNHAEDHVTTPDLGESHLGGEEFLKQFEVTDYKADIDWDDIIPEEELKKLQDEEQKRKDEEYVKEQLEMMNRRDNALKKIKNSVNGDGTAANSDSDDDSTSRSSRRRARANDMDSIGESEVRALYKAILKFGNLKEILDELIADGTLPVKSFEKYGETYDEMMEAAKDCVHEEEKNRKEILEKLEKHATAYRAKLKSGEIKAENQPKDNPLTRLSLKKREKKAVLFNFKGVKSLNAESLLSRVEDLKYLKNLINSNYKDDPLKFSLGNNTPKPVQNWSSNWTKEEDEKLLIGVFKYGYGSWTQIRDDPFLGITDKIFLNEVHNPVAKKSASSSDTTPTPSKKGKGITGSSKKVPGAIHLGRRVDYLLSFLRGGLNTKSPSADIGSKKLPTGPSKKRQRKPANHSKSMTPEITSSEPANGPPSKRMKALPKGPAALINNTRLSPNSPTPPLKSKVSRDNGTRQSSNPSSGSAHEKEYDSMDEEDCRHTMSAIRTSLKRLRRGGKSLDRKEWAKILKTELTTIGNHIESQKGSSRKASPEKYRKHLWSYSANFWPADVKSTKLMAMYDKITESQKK

CCN(CC)c1ccc2ccc(C(=O)NC3CC3)cn12
PXC50 ([1]; MAX_EFFECT 23.88888889): < 4 | PXC50 ([1]; MAX_EFFECT 27.69953052): < 4 | PXC50 ([1]; MAX_EFFECT 36.60245184): < 4 | PXC50 ([1]; MAX_EFFECT 45.65217391): < 4 | PXC50 ([1]; MAX_EFFECT 46.2585034): < 4

Cc1cccnc1NC(=O)NCc1ccc(N2CCNC(=O)C2)cc1
PXC50 ([1]; BOTTOM 2.91901785, HILLSLOPE 1.51189845, MAX_EFFECT 82.83828383, TOP 100.0): 4.39 | PXC50 ([1]; BOTTOM 3.848291916, HILLSLOPE 1.411514836, MAX_EFFECT 84.7826087, TOP 100.0): 4.45 | PXC50 ([1]; BOTTOM 5.032769966, HILLSLOPE 1.524648586, MAX_EFFECT 89.96415771, TOP 100.0): 4.48 | PXC50 ([1]; MAX_EFFECT 2.073365231): < 4 | PXC50 ([1]; MAX_EFFECT 2.495201536): < 4 | Percent Effect [2]: -3.51% | Percent Effect [3]: 15.6% | Percent Effect [4]: 9.04% | Percent Effect [5]: 11.4% | Percent Effect [6]: 1.5% | Percent Effect [7]: -2.13% | Percent Effect [8]: 8.78% | Percent Effect [9]: 5.74% | Percent Effect [10]: 41.8% | Percent Effect [11]: 34.1% | Percent Effect [12]: -8.16%

Oc1ccc(N(CCc2ccccc2)CCn2cncn2)cc1
PXC50 ([1]; BOTTOM 3.490457709, HILLSLOPE 3.448426001, MAX_EFFECT 80.53691275, TOP 87.69859371): 4.3 | PXC50 ([1]; BOTTOM 4.951266088, HILLSLOPE 3.910237354, MAX_EFFECT 63.19444444, TOP 100.0): 4.05 | PXC50 ([1]; MAX_EFFECT 6.53907496): < 4 | PXC50 ([1]; MAX_EFFECT 12.85988484): < 4 | PXC50 ([1]; MAX_EFFECT 66.72443674): < 4

Cc1nn(C)c(C)c1CCn1cncc1-c1ccc2c(c1)CC(C)N2C (centres undefined)
PXC50 ([1]; BOTTOM 5.604710013, HILLSLOPE 1.073782549, MAX_EFFECT 50.43327556, TOP 78.0664514): 4.19 | PXC50 ([1]; MAX_EFFECT 34.22818792): < 4 | PXC50 ([1]; MAX_EFFECT 37.5): < 4 | PXC50 ([1]; MAX_EFFECT 42.63038549): < 4 | PXC50 ([1]; MAX_EFFECT 45.23364486): < 4

COc1ccccc1C1(CNc2nnc(C)c(C)c2C#N)CCCC1
PXC50 ([1]; BOTTOM 3.334115973, HILLSLOPE 1.087838863, MAX_EFFECT 53.16698656, TOP 83.15988554): 4.21 | PXC50 ([1]; MAX_EFFECT 37.68115942): < 4 | PXC50 ([1]; MAX_EFFECT 40.13605442): < 4 | PXC50 ([1]; MAX_EFFECT 44.81658692): < 4 | PXC50 ([1]; MAX_EFFECT 49.91243433): < 4

O=C(CCC1CCCC1)N1CCC(c2ncc3c(n2)CCNC3)CC1
PXC50 ([1]; MAX_EFFECT 18.13380282): < 4 | PXC50 ([1]; MAX_EFFECT 20.42755344): < 4 | Percent Effect [2]: -7.04% | Percent Effect [3]: 14.9% | Percent Effect [4]: 0.0771% | Percent Effect [5]: 5.51% | Percent Effect [6]: 2.57% | Percent Effect [7]: -6.26% | Percent Effect [8]: 8.42% | Percent Effect [9]: 31.7% | Percent Effect [10]: 10.8% | Percent Effect [11]: 19.5% | Percent Effect [12]: -23.3%
